# Data as given in the supplement of paper PMC10849652.
# Of roughly 7,900 targets only a part is listed; those with a hit were picked by preference. About 0.6% of all pairs of compound and target were hits. A number with no mark means an inactive call.
# Legend:
# Test in all cases: log2 fold change, soluble protein after heating vs DMSO (PISA); higher = thermal stabilisation; K562 cells, 10 uM, 30 min; active = over 0.2 and 3.5 SD of the protein, either way, in both replicates (recomputed)
# [1] = compound: CC[C@@H]1C(=O)N(C)c2cnc(Nc3ccc(C(=O)NC4CCN(C)CC4)cc3OC)nc2N1C1CCCC1
# How it was run: (§1)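 K562 cells at 2×10^6 cells/mL were treated with 10 μM compound for 30 min. Aliquots were heated for 3 min across 48°C-58°C, pooled, and extracted in PBS with 0.5% NP-40 at 4°C; soluble protein was the supernatant after 21,000xg for 90 min. Soluble protein was quantified by TMTpro 16plex LC-MS/MS with channel sums equalised, and reported as log2 fold change in thermal stability against DMSO controls, with values from duplicates.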
# volasertib = compound: CC[C@@H]1C(=O)N(C)c2cnc(Nc3ccc(C(=O)N[C@H]4CC[C@H](N5CCN(CC6CC6)CC5)CC4)cc3OC)nc2N1C(C)C [volasertib]
# How it was run: as §1
# [2] = compound: CC[C@H](C)N1C=C(C2=C(C=C(C=C21)C3=CN=C(C=C3)N4CCNCC4)C(=O)NCC5=C(C=C(NC5=O)C)C)C
# How it was run: as §1
# epoxomicin = compound: CC[C@H](C)[C@@H](C(=O)N[C@@H]([C@@H](C)O)C(=O)N[C@@H](CC(C)C)C(=O)[C@]1(CO1)C)NC(=O)[C@H]([C@@H](C)CC)N(C)C(=O)C [epoxomicin]
# How it was run: as §1
# [3] = compound: CCn1c(C(=O)N(C2CC2)C2CC2)cc2c3c(ncn3C)c(Nc3cc(C)n(C)n3)nc21
# How it was run: as §1
# [4] = compound: CCn1cc(-c2ccnc3[nH]c(-c4cccc(CN(C)C)c4)cc23)c(-c2ccc(NC(=O)N(C)C)cc2)n1
# How it was run: as §1
# [5] = compound: CN(C)CC(=O)Nc1ccc2[nH]c(=O)c3ccccc3c2c1
# How it was run: as §1
# rosiglitazone = compound: CN(CCOC1=CC=C(C=C1)C[C@H]2C(=O)NC(=O)S2)C3=CC=CC=N3 (racemic) [rosiglitazone]
# How it was run: as §1
# [6] = compound: CN1C2=C(C3=C1C(=O)N(N=C3)CC4=CC(=CC=C4)N)SC(=C2)S(=O)C
# How it was run: as §1
# [7] = compound: CN1CCC(CNc2ccc3ncc(-c4cccc(OC(F)(F)F)c4)n3n2)CC1
# How it was run: as §1
# saracatinib = compound: CN1CCN(CCOc2cc(OC3CCOCC3)c3c(Nc4c(Cl)ccc5c4OCO5)ncnc3c2)CC1 [saracatinib]
# How it was run: as §1
# sotrastaurin = compound: CN1CCN(c2nc(C3=C(c4c[nH]c5ccccc45)C(=O)NC3=O)c3ccccc3n2)CC1 [sotrastaurin]
# How it was run: as §1
# alvocidib = compound: CN1CC[C@H](c2c(O)cc(O)c3c(=O)cc(-c4ccccc4Cl)oc23)[C@H](O)C1 [alvocidib]
# How it was run: as §1
# Tubastatin A = compound: CN1CCc2c(c3ccccc3n2Cc2ccc(C(=O)NO)cc2)C1 [Tubastatin A]
# How it was run: as §1
# [8] = compound: CNC(=O)C1=CC=CC=C1NC2=NC(=NC=C2Cl)NC3=C(C=C(C=C3)N4CCOCC4)OC
# How it was run: as §1
# defactinib = compound: CNC(=O)c1ccc(Nc2ncc(C(F)(F)F)c(NCc3nccnc3N(C)S(C)(=O)=O)n2)cc1 [defactinib]
# How it was run: as §1
# rucaparib = compound: CNCc1ccc(-c2[nH]c3cc(F)cc4c3c2CCNC4=O)cc1 [rucaparib]
# How it was run: as §1
# [9] = compound: CNc1nc(-c2ccc3c(N)n[nH]c3c2)cc(N2C[C@@H](C(=O)NC3CCCCC3)CC[C@H]2C)n1
# How it was run: as §1
# encorafenib = compound: COC(=O)N[C@@H](C)CNc1nccc(-c2cn(C(C)C)nc2-c2cc(Cl)cc(NS(C)(=O)=O)c2F)n1 [encorafenib]
# How it was run: as §1
# [10] = compound: COC(=O)[C@H](CCSC)NC(=O)C1=C(C=C(C=C1)NC[C@H](CS)N)C2=CC=CC=C2
# How it was run: as §1
# UniProt Q96BW9, sequence (Q96BW9 whole entry, looked up): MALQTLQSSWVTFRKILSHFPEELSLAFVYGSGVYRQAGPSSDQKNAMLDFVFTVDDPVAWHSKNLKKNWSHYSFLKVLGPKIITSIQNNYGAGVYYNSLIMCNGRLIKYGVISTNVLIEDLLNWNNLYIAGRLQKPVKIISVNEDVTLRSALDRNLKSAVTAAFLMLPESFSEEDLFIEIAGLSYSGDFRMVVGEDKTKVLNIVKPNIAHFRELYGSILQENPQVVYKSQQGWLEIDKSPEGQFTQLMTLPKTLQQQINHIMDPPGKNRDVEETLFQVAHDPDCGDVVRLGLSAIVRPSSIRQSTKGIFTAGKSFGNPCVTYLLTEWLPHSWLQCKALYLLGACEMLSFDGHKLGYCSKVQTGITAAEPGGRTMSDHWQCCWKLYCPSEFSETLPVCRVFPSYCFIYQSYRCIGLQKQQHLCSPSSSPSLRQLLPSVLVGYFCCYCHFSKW
# UniProt Q8NBW4, sequence (Q8NBW4 whole entry, looked up): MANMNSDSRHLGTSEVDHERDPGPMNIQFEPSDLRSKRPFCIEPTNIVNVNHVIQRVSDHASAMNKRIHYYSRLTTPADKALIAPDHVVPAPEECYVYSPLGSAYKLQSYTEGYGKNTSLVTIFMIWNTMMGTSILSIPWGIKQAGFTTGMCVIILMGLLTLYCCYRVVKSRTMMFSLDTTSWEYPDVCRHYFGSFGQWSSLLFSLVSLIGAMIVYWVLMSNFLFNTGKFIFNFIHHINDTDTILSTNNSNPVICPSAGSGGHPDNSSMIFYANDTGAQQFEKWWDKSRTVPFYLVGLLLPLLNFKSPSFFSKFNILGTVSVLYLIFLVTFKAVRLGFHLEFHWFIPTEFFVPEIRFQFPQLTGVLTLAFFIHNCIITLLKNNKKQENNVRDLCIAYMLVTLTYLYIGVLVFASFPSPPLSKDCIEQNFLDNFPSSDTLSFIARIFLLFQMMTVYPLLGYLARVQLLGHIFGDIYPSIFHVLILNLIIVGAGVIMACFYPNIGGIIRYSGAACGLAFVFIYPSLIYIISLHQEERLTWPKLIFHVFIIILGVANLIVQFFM
# UniProt Q99523, sequence (Q99523 whole entry, looked up): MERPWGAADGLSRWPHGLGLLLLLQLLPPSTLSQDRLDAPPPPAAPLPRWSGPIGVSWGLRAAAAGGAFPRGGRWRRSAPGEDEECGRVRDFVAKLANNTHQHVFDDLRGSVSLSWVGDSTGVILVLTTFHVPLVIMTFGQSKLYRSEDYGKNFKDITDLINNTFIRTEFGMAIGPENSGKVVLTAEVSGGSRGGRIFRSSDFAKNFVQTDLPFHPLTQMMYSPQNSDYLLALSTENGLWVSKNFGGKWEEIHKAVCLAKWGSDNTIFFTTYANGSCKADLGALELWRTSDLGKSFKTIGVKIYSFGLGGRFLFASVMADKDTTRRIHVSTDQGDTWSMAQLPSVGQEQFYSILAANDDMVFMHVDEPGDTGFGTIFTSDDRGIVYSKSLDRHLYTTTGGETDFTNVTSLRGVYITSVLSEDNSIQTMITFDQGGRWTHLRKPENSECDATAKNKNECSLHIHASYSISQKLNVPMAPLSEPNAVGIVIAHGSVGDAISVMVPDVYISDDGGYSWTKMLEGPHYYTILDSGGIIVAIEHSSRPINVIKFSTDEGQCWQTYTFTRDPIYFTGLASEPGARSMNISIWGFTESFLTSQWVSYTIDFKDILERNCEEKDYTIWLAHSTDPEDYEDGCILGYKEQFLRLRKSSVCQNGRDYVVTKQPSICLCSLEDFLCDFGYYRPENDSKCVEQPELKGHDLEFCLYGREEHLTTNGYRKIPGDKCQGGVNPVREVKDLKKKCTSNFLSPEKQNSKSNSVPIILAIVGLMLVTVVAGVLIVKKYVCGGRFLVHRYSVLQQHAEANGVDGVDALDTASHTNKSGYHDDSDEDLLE
# UniProt Q9Y6I9, sequence (Q9Y6I9 whole entry, looked up): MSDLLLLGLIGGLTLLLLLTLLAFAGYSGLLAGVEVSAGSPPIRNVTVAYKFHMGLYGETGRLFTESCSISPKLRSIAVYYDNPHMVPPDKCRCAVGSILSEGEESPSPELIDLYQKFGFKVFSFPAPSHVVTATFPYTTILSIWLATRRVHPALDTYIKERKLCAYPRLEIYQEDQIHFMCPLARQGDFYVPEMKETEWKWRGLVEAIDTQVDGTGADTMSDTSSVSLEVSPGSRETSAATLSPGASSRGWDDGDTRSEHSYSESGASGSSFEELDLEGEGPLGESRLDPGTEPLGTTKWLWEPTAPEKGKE
# UniProt Q66K14, sequence (Q66K14 whole entry, looked up): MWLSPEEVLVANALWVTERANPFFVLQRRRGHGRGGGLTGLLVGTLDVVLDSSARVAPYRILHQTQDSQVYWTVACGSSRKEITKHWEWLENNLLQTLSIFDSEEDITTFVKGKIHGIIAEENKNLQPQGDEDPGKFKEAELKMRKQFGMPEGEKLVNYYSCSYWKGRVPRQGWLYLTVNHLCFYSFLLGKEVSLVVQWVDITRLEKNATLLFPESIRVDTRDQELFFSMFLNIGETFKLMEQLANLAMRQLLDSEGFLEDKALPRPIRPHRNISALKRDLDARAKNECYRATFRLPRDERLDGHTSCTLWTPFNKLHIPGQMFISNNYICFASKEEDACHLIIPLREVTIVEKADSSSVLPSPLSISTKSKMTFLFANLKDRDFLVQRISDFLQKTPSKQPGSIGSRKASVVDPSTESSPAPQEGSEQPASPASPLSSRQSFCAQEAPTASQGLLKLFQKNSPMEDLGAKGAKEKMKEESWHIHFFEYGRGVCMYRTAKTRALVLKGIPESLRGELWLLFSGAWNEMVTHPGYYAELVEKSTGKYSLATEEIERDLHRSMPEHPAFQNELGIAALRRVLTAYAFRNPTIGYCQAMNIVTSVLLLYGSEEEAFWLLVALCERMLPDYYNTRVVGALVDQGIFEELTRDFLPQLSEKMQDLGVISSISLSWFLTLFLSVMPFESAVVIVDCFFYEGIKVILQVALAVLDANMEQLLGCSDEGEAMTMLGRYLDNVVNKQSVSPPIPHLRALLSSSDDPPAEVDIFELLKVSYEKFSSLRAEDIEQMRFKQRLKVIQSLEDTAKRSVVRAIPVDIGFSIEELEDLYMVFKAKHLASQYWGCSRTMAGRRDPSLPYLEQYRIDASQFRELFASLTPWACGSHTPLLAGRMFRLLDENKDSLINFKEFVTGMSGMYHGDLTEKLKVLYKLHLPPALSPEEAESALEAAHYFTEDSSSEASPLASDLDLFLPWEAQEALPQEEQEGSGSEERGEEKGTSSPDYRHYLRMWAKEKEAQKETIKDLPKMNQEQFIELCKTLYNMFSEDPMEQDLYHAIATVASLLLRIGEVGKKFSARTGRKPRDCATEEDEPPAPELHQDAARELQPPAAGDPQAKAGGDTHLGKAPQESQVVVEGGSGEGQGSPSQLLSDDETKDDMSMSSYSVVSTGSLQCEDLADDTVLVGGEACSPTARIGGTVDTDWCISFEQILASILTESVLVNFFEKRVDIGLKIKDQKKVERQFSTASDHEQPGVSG
# UniProt P50225, sequence (P50225 whole entry, looked up): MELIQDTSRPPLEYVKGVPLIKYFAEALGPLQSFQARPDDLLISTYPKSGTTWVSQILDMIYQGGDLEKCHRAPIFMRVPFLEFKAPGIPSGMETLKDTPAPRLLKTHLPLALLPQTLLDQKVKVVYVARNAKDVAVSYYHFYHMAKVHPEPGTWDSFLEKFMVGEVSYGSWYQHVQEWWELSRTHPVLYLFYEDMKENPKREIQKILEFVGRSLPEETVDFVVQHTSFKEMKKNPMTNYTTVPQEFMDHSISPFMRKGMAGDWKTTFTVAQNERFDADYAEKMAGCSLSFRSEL
# UniProt P84103, sequence (P84103 whole entry, looked up): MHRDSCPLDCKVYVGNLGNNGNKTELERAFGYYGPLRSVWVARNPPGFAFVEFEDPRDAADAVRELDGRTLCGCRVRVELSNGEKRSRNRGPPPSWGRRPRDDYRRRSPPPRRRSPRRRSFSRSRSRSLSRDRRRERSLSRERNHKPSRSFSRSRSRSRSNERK
# UniProt Q86VP1, sequence (Q86VP1 whole entry, looked up): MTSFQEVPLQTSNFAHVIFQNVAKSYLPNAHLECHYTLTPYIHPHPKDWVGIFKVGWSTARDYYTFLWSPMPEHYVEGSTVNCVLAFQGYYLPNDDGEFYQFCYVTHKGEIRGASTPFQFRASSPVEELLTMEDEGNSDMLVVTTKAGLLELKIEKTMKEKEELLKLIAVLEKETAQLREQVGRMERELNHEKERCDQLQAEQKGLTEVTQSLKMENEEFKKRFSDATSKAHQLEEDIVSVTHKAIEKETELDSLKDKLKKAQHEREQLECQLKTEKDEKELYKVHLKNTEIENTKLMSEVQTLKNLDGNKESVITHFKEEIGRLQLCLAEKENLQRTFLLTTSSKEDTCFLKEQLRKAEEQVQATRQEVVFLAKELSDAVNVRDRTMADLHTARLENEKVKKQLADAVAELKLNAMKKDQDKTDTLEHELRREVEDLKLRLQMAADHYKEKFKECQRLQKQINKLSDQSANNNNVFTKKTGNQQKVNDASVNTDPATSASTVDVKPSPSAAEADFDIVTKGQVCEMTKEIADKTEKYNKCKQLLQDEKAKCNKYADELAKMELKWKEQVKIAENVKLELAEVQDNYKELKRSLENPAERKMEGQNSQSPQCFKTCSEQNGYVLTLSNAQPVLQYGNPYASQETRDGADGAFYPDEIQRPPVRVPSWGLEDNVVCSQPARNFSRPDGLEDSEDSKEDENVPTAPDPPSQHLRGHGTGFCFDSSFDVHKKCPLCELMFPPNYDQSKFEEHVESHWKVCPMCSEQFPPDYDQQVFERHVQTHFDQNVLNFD
# UniProt Q15005, sequence (Q15005 whole entry, looked up): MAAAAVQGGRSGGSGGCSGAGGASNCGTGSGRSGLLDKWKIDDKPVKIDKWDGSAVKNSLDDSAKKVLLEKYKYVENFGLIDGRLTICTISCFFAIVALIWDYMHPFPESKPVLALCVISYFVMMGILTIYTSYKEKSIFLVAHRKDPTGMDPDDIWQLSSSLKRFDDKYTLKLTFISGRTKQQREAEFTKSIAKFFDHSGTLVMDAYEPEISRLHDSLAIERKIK
# UniProt Q9Y5J6, sequence (Q9Y5J6 whole entry, looked up): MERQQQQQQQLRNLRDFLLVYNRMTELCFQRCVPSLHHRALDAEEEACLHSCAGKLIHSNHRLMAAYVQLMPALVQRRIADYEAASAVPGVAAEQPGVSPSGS
Target,log2 fold change [1],log2 fold change (volasertib),log2 fold change [2],log2 fold change (epoxomicin),log2 fold change [3],log2 fold change [4],log2 fold change [5],log2 fold change (rosiglitazone),log2 fold change [6],log2 fold change [7],log2 fold change (saracatinib),log2 fold change (sotrastaurin),log2 fold change (alvocidib),log2 fold change (Tubastatin A),log2 fold change [8],log2 fold change (defactinib),log2 fold change (rucaparib),log2 fold change [9],log2 fold change (encorafenib),log2 fold change [10]
TIMM10B (UniProt Q9Y5J6),0.033,-0.011,-0.064,0.274,0.115,-0.033,-0.12,-0.041,0.063,0.131,-0.046,0.074,-0.022,0.109,0.484 (active),-0.074,0.017,-0.106,-0.022,-0.117
TAMM41 isoform 3 (UniProt Q96BW9),-0.209,-0.312 (active),-0.004,0.02,-0.02,0.022,0.013,0.005,-0.052,-0.362 (active),-0.009,-0.003,0.027,-0.043,-0.037,0.015,0.036,-0.006,0.01,-0.007
SURF2 (UniProt Q15527),-0.002,-0.046,0.014,0.04,-0.008,-0.078,0.037,0,-0.043,0.024,0.034,-0.02,0,0.066,-0.015,-0.056,-0.055,-0.059,-0.037,-0.016
SREK1 isoform 2 (UniProt Q8WXA9),-0.122,-0.22,0.037,-0.021,0.021,-0.098,-0.029,0.015,0.026,-0.035,-0.034,-0.106,0.005,0.061,-0.422,-0.371,0.083,0.013,0.059,-0.007
SORT1 (UniProt Q99523),-0.984 (active),-1.34 (active),-0.013,0.032,-0.028,0.007,0.003,0.008,-0.028,-0.582 (active),0.038,0.017,0.012,-0.011,0.017,-0.033,0,-0.027,-0.017,0.014
SP100 isoform 4 (UniProt P23497),-0.021,-0.065,0.012,-0.006,0.023,0.056,-0.045,-0.009,-0.059,-0.064,0.058,-0.003,-0.117,-0.015,0.018,-0.087,-0.065,-0.092,-0.06,0.095
SLC38A9 (UniProt Q8NBW4),-0.013,-0.003,-0.022,-0.02,0.007,0.055,-0.039,0.003,0.029,-0.197,0.053,-0.184,-0.024,-0.05,0.025,-0.038,-0.048,-0.073,-0.001,0.001
TGFBRAP1 (UniProt Q8WUH2),-0.098,-0.253,0.128,0.048,-0.038,-0.059,0.11,0.097,0.195,0.011,-0.124,0.048,-0.008,0.134,0.047,-0.061,0.097,-0.051,0.076,-0.109
SULT1A1 (UniProt P50225),-0.159,-0.445 (active),0.091,0.026,-0.056,-0.106,0.105,0.025,0.072,-0.208,0.052,-0.03,-0.061,-0.004,0.105,-0.214,-0.048,0.05,0.084,-0.125
TEX264 (UniProt Q9Y6I9),0.016,0.356,-0.073,0,-0.201,0.499,0.098,0.039,0.182,0.262,-0.041,-0.027,-0.036,-0.077,0.13,0.112,0.407,0.629 (active),-0.039,0.071
TAX1BP1 (UniProt Q86VP1),-0.144,-0.298 (active),-0.081,-0.027,0.055,-0.067,0,-0.011,-0.001,0.003,0.016,-0.057,-0.028,-0.01,-0.016,-0.038,-0.003,-0.06,0.025,0.054
SRSF3 (UniProt P84103),0.198,0.313,-0.075,-0.213,0.028,0.189,-0.139,-0.115,0.18,0.233,0.019,0.079,0.265,-0.026,-0.053,0.235,0.257,-0.022,0.023,0.032
STAM2 (UniProt O75886),-0.039,-0.297 (active),0.063,0.039,-0.007,-0.056,0,0.022,-0.033,-0.128,-0.093,-0.011,-0.097,-0.014,0.035,-0.095,-0.035,-0.02,0.027,-0.019
SLC25A39 (UniProt Q9BZJ4),0.029,-0.06,0.087,0.081,0.096,-0.12,0.06,-0.03,0.012,-0.82 (active),0.107,-0.076,0.134,-0.18,-0.118,-0.044,-0.01,0.015,0.005,0.041
SPCS2 (UniProt Q15005),0.018,-0.006,0.02,0.091,-0.067,-0.009,0.038,0.029,-0.078,0.005,-0.029,-0.054,-0.058,-0.026,0.062,-0.026,-0.062,0.038,0.044,0.021
TBC1D9B (UniProt Q66K14),-0.58 (active),-0.348 (active),0.053,-0.073,-0.089,-0.141,0.021,-0.102,0.018,-0.328 (active),-0.023,0.077,-0.059,0.063,-0.07,-0.064,0.009,-0.01,0.065,0.027
